# Screening results: PubChem BioAssay, National Center for Advancing Translational Sciences (NCATS)
# This is a sample that favours compounds with a hit; in the whole collection about 19% have one here.
# TDP1 cell noCPT = qHTS for Inhibitors of human tyrosyl-DNA phosphodiesterase 1 (TDP1): qHTS in cells in absence of CPT; DT40 Tdp1-/- hTDP1 cells, no CPT, ATP luminescence, 48 h; Potency, µM (top dose mostly 46.2 µM), actives largely listed as inhibitors; actives 15% (n = 420,000); AID 686978, 2013; note: nearly all actives have a fitted effect of over 55% in size
#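 Luminescent ATP content (CellTiter-Glo) served as the growth readout. Knockout chicken DT40 cells expressing human TDP1 were exposed to compounds without camptothecin for a minimum 48 hr at 37 °C.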
# DT40 TDP1 CPT = qHTS for Inhibitors of human tyrosyl-DNA phosphodiesterase 1 (TDP1): qHTS in cells in presence of CPT; AID 686979, 2013; chicken DT40 Tdp1-/-;hTDP1 cells + 20 nM CPT, ATP luminescence, 48 h; actives 12% (n = 420,000); Potency, µM (top dose mostly 46.2 µM), actives largely listed as inhibitors; note: nearly all actives have a fitted effect of over 55% in size
#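 Chicken DT40 Tdp1-/- cells stably complemented with human TDP1 were seeded at 400 cells/well in medium containing 20 nM camptothecin, exposed to pin-transferred compounds, and grown at 37 °C for at least 48 hr. Viability was read as ATP luminescence.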
# ELG1 DNA repair = qHTS screen for small molecules that inhibit ELG1-dependent DNA repair in human embryonic kidney (HEK293T) cells expressing luciferase-tagged ELG1; HEK293T ELG1-luciferase reporter, luminescence, 16 h; DNA damage induced by 5-fluorouridine; Potency, µM (top dose mostly 46.1 µM), actives largely listed as inhibitors; actives 2.3% (n = 330,000); note: nearly all actives have a fitted effect of over 55% in size
#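 5-Fluorouridine DNA damage + compound/DMSO, 2,000 cells/well, 16 h, 37 °C/5% CO2. ONE-Glo, 30 min RT, luminescence. Readout = decrease in reporter signal.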
# IL1B secr inh = qHTS for Inhibitors of Inflammasome Signaling: IL-1-beta AlphaLISA Primary Screen; THP-1 LPS/ATP IL-1B secretion, AlphaLISA, 16 h; stronger effect = lower value; activity change, % at 57.5 µM; actives 4.7% (n = 360,000); AID 743279, 2014; in the data active = activity change below about -50%; inconclusive = mostly about -30% to -49%
#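 THP-1 cells pretreated 1 hr with compounds (up to 57.5 uM final), then stimulated with LPS (250 ng/mL final) plus ATP (1.25 mM final); secreted IL-1B measured by AlphaLISA after 16 hr, decreased signal indicating inhibition.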
# HT1080-NT tox = qHTS for induction of synthetic lethality in tumor cells producing 2HG: qHTS for the HT-1080-NT fibrosarcoma cell line; AID 686970, 2013; Potency, µM (doses to about 46.1 µM), hits mostly cytotoxic; actives 1.6% (n = 360,000); HT-1080-NT fibrosarcoma viability, CellTiter-Glo ATP luminescence, 48 h;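 note: NT is the 2HG producing partner of a matched IDH1 knockdown line; nearly all actives have a fitted effect of over 55% in size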
#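 Fibrosarcoma NT cells, 750 per well in 5% FBS RPMI, were exposed to compound for 48 hours. Viability: CellTiter-Glo luminescence.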
# HT1080 IDH1KD tx = qHTS for induction of synthetic lethality in tumor cells producing 2HG: qHTS for the HT-1080-IDH1KD cell line | HT-1080 IDH1 knockdown viability, ATP luminescence, 48 h | Potency, µM (series often up to 46.1 µM), most hits filed as cytotoxic | actives 2% (n = 360,000) | AID 686971, 2013
#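 After a 2 h attachment period, IDH1KD HT-1080 cells took pin-transferred compound for 48 h at 37 °C; ATP-based luminescence after 10 min room-temperature reagent incubation reported viability.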
# Numbers stand for hits; 0 = inactive; ? = inconclusive; - = not tested or not shown; [ ] = dose if it differs, or a comment. Unless noted, calls come from the whole dose curve; as a rule, active = well fitted curve in the direction sought with a large enough effect; inconclusive = small, poorly fitted or top-dose-only effect, or another doubt; inactive = no such curve, though single readings can be large; an effect the other way counts as inactive or inconclusive.
SMILES,TDP1 cell noCPT,DT40 TDP1 CPT,ELG1 DNA repair,IL1B secr inh,HT1080-NT tox,HT1080 IDH1KD tx
COc1cc(N/N=C(\C)c2ccc(N)cc2)nc(-c2ccccc2)n1,18µM,23µM,?,?,0,0
Cc1ccc(C)c(-n2nnc(C(=O)Nc3ccc(Br)cc3)c2C)c1,5.17µM,10.3µM,-,-,-,-
O=C(NC[C@@H]1CCCN2CCCC[C@H]12)c1cnn(-c2nccc(-c3cc4ccccc4o3)n2)c1C1CC1,0,0[9.04 µM],-,-,-,-
CN1CCCCCC1C(=O)NCC1Cc2cc(-c3cnccn3)ccc2O1 (stereo not given),?,0,-,-,-,-
CCN(CC)c1ccc(/C=N/NC(=O)c2cccc(S(=O)(=O)Nc3ccccc3OC)c2)c(O)c1,2.9µM,3.3µM,0,0,?,?
CCOC(=O)CSc1nc2cc(OC)c(OC)cc2cc1C#N,17.8µM,?,-,-,-,-
CN1CCC(C)(C(=O)Nc2cccc(Oc3ccccc3)c2)C1 (stereo not given),?,0,-,0,0,0
Fc1ccc(CSc2nnc(-c3cnccn3)n2Cc2ccco2)cc1,0,0,0,0,0,0
CCOc1ccc(NC(=O)CC2C(=O)N(c3cccc(C)c3)C(=O)N2CCC2=CCCCC2)cc1 (stereo not given),23µM,?,-,-,-,-
CC(=O)Nc1ccc(NC(=O)c2cccc3c2-c2ccccc2C3=O)cc1,18µM,21µM,0,0,0,0
COC(=O)c1c(C)cccc1C1CN=NC12Cc1ccccc1C2=O (stereo not given),?,15µM,-,-90,0,0
CCOC(=O)C1=C(COC(=O)CCOc2ccccc2C)NC(=O)NC1C (stereo not given),0,0,0,0,0,0
CN(C)c1ccc(NC2=C(Cl)C(=O)c3ccccc3C2=O)cc1,12µM,21µM,?,-100,3.3µM,2.3µM
CCCn1c(SCC(=O)Nc2nnc(CC)s2)nc2c1c(=O)n(C)c(=O)n2C,-,-,0,-,-,-
C[C@H]1CN([C@@H](C)CO)S(=O)(=O)c2ccc(Br)cc2O[C@H]1CN(C)C(=O)CCN1CCCCC1,0,0,-,0,0,0
COc1ccc(CNC(=O)COC(=O)c2cc(S(=O)(=O)N3CCOCC3)ccc2O)cc1OC,0,0,0,0,0,0
Cc1ccc(CC(=O)N(Cc2nc(-c3ccc(C)cc3)no2)C(C)C)cc1,23.1µM,?,-,-,-,-
CCc1cccc(NC(=O)C2CCN(S(=O)(=O)c3c(C)noc3C)CC2)c1,0,0,0,0,0,0
Cc1cccc(NC(=S)N2CCC(c3nc4ccccc4o3)CC2)c1,29µM,?,0,0,0,0
C/C(=N\Nc1cc(-c2ccccc2)nc(-c2ccccc2)n1)c1ccc(O)c(C)c1,?,?,?,0,?,23µM
Cc1cc(N/N=C/c2ccc3c(c2)OCO3)nc2ccccc12,26µM,?,?,0,0,0
COC(=O)c1ccccc1SC(CC(=O)c1ccccc1)c1ccc(F)cc1 (stereo not given),23.1µM,18.4µM,?,?,?,?
Cc1cccc(OCCn2cnc(Cl)c2Cl)c1,0,0,?,-52,0,0
Cc1ccn2c(Nc3ccccc3C)c(-c3ccncc3)nc2c1,15µM,16µM,?,-89,0,0
COc1ccc(-c2nc3scc(CCNS(=O)(=O)c4ccc(F)c(C(F)(F)F)c4)n3n2)cc1OC,13µM,15µM,-,-,-,-
SMILES,TDP1 cell noCPT,DT40 TDP1 CPT,ELG1 DNA repair,IL1B secr inh,HT1080-NT tox,HT1080 IDH1KD tx
COc1cccc(CNc2nc3c(-c4cccc(C)c4)nnn3c3ccccc23)c1,?,0,-,-,-,-
O=S(=O)(c1ccc(F)cc1)N1CCCc2ccccc21,-,-,0,-,-,-
Cc1cccc(C)c1OCc1nnc(NC(=O)CSc2ccc(Cl)cc2)s1,?,?,0,0,0,0
O=C(Cc1c(F)cccc1Cl)Nc1cccc(S(=O)(=O)NC2=NCCCCC2)c1,0,0,0,0,0,0
C=CCNC(=O)NC(=O)COC(=O)c1ccccc1Sc1ccc(C(F)(F)F)cc1[N+](=O)[O-],0,?,0,0,?,?
O=C(CN1CCN(c2cccc(C(F)(F)F)c2)CC1)Nc1cccc(C(F)(F)F)c1,0,0,0,0,0,0
COc1cc(C(=O)NC(=S)Nc2nc(-c3ccc(F)cc3)cs2)cc(OC)c1OC,0,0,0,0,0,0
CC(C)C[C@H]1CNC(=S)N1C[C@H]1CCCN1C[C@H](CC(C)C)N1C[C@H](Cc2ccc(O)cc2)N(CC2CCCCCC2)C1=S,8.2µM,16µM,-,-59,?,?
COCCN(CCOC)Cc1cc(=O)oc2cc(C)cc(C)c12,0,0,-,0,0,0
O=C(CSc1nnc(-c2ccc3c(c2)OCO3)o1)Nc1ncc(C(F)(F)F)cc1Cl,16µM,?,0,0,0,0
